# Only some compounds are listed: those with a hit (about 2.4% of all), similar ones and a draw of the others.
# PREPL inh = inhibits the human prolyl oligopeptidase-like enzyme; recombinant PREPL, fluorescence polarization activity-based probe; Q4J6C6; 320,000 tested, 0.68% active; inhibition, % at 5.96 µM; in the data active = inhibition above about 43%;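 note: 0% = enzyme with DMSO and 100% = wells lacking enzyme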
# PP1 inh = PP1-alpha (human) inhibition in PP5 counter-screen; P62136; purified PP1alpha, OMFP fluorescence; 320,000 tested, 0.9% active; AID 2235; inhibition, % at 6.7 µM;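 active = inhibition above the mean inhibition of all tested compounds plus 3 SD, computed separately for each screening campaign, cut at about 15% in these data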
# PP5 inh = blocks human protein phosphatase 5 activity; AID 1987; inhibition, % at 6.7 µM; P53041; 320,000 tested, 0.18% active; purified PP5c, OMFP substrate fluorescence;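 active = inhibition above the campaign's mean inhibition across all tested compounds plus 3 SD, cut at about 9.5% in these data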;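 note: 0% = DMSO only and 100% = 100 µM cantharidin control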
# Rpn11 block = inhibitors of human proteasome Rpn11. AID 588493. 360,000 tested, 0.59% active. inhibition, % at 20 µM. O00487. human 26S proteasome, Ub4-pepOG fluorescence polarization; 20S core pre-blocked with epoxomicin;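 active = inhibition at 20 µM, scaled to each plate's controls, above about 33%, limit read from the data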
# NadD inh = blocks S. aureus nicotinate mononucleotide adenylyltransferase | purified NadD enzyme, colorimetric absorbance read-out | inhibition, % at 20 µM | 360,000 tested, 0.78% active; in the data active = inhibition above about 26%
# Rpn11 inh conf = confirmation of human proteasome Rpn11 inhibitors; shares compounds with Rpn11 block; purified human 26S proteasome, Ub4-pepOG fluorescence polarization; proteasome pretreated with epoxomicin; inhibition, % at 20 µM; 1,900 tested, 29% active; AID 602318
# MMP-2 inh = counter-screen for RPN11 inhibitors: inhibition of human MMP-2. 1,900 tested, 4% active. shares compounds with Rpn11 block. recombinant MMP-2, FRET peptide cleavage fluorescence. inhibition, % at 20 µM;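 note: human MMP-2 activated beforehand with APMA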
# Target sequence (P08253 whole entry, looked up): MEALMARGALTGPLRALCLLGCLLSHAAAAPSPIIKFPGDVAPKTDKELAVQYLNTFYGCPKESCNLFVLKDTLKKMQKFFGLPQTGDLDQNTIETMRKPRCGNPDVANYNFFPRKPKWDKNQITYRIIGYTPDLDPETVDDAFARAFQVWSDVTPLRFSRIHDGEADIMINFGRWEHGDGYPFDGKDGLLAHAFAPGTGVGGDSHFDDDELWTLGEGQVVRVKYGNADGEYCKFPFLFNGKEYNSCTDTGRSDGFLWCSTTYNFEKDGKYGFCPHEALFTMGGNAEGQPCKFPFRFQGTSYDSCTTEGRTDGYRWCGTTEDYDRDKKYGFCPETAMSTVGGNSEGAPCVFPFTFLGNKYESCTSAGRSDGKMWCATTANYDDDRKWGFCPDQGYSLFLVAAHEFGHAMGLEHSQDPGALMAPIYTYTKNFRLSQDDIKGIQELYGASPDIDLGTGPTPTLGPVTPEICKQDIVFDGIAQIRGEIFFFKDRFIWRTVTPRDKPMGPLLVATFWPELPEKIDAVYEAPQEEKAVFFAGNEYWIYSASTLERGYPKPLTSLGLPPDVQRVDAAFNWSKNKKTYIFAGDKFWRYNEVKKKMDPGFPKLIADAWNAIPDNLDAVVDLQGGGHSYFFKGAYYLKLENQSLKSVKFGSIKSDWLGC
# Thrombin inh = thrombin (bovine) inhibition counter-screen; shares compounds with Rpn11 block; bovine thrombin cleavage of Ub4-pepOG, fluorescence polarization; inhibition, % at 20 µM; 1,900 tested, 13% active; AID 602333;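 active = mean inhibition at least 40% at 20 µM, or signal 3 deviations below plate average, so some actives read negative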;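 note: plate controls were thrombin with DMSO for no effect and buffer wells lacking thrombin for full effect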
# Active calls of the source: *; / = no result shown; + = active, no number. Cut-off read from the data, not from the text of the source, unless noted: active = inhibition above about 40%; inactive = the rest.
SMILES,PREPL inh,PP1 inh,PP5 inh,Rpn11 block,NadD inh,Rpn11 inh conf,MMP-2 inh,Thrombin inh
O=C(CSc1ncccc1C(=O)O)c1cccc(C(F)(F)F)c1,6,-1,-3,121*,0,-4,-27,-12
Cc1nnc(SCc2nc3scc(-c4ccccc4)c3c(=O)[nH]2)s1,1,-1,-1,43*,-3,42*,-2,32
N/C(=N\OC(=O)c1cccc2ccccc12)c1cccc([N+](=O)[O-])c1,19,-3,5,81*,-7,13,32,-6
Cc1nc2ccccn2c1-c1csc(NCc2ccco2)n1,15,-4,0,103*,2,-10,34,-20
CCCOc1ccc(NC(=O)C2CC(=O)N/C(=N/N=C(\C)CCc3ccc4c(c3)OCO4)S2)cc1 (stereo not drawn),1,0,0,-1,5,/,/,/
CCOc1cc(/C=N/NC(=O)Cn2nc([N+](=O)[O-])cc2C)cc(Br)c1OCc1ccccc1F,-2,12,0,3,5,/,/,/
CCOC(=O)c1c(C)[nH]c(C(=O)COC(=O)c2ccc([N+](=O)[O-])o2)c1C,9,/,/,-3,1,/,/,/
CCOC(=O)c1cc(C)sc1/N=C/C1C(=O)CC(C)(C)CC1=O,3,-2,-3,-4,-2,/,/,/
COc1ccc2cc(C(=O)Nc3ccc(O)cc3)sc(=O)c2c1OC,12,-5,1,-18,-1,/,/,/
COc1ccc(NCc2nc3ccccc3n2CCOc2ccccc2)cc1,40,3,3,7,4,/,/,/
CCN1C(=O)/C(=C/C=C2/CCCN2C)OC1=S,-5,0,4,76*,-1,43*,6,54*
O=S(=O)(c1ccc(Cl)cc1)N1CCc2ccccc21,-7,2,-4,42*,-11,147*,-45,132*
COCCNc1nc(NCc2cc(-c3ccc(OC)cc3)no2)c2sccc2n1,/,/,/,1,3,/,/,/
Cc1ccc(C(=O)N=c2sccn2C)cc1S(=O)(=O)N1CCOCC1,19,0,1,68*,-1,1,30,14
O=C(CCCN1C(=O)/C(=C/c2cccs2)SC1=S)Nc1ccccn1,-8,-1,5,4,2,/,/,/
C=CCc1cccc2cc(C(=O)Nc3ccc(F)cc3)c(=O)oc12,5,-3,-1,2,3,/,/,/
CC(C)NC(=O)c1cc(C2CCCCN2S(=O)(=O)c2cccc3cccnc23)on1 (stereo not drawn),/,/,/,-4,0,/,/,/
O=C(CSc1nc(-c2ccccc2)c(-c2ccccc2)[nH]1)N1CCN(S(=O)(=O)c2ccccc2)CC1,24,3,4,+,26,-3,-5,6
COC(=O)c1ccc(NS(=O)(=O)c2ccc(-c3cc(C)no3)s2)cc1,0,-1,-1,-4,-9,/,/,/
COc1ccccc1-n1c(=O)c(C#N)c(-c2ccc([N+](=O)[O-])cc2)c2cc(C(=O)c3cc(F)ccc3O)cnc21,9,0,5,0,-4,/,/,/
Cc1cccc(C(O)C(O)c2cccc(C)n2)n1 (stereo not drawn),/,/,/,99*,1,-4,1,8
CCOc1cc(/C=N/NC(=O)COc2ccc(C)cc2)ccc1OC(=O)c1cccs1,19,4,4,0,-1,/,/,/
COc1ccc(-c2nnc(SCC(=O)Nc3sc4c(c3C#N)CCC4)n2CC2CCCO2)cc1 (stereo not drawn),/,/,/,0,7,/,/,/
Cc1ccc(/C=C2\SC(=S)N(CCCC(=O)NNC(=O)c3ccccc3O)C2=O)cc1,8,-1,0,42*,27,43*,-32,-22
COc1ccc2cc(/C=C3\SC(=S)NC3=O)c(N3CCOCC3)nc2c1,10,8,3,55*,16,48*,25,+
SMILES,PREPL inh,PP1 inh,PP5 inh,Rpn11 block,NadD inh,Rpn11 inh conf,MMP-2 inh,Thrombin inh
Clc1nssc1=Nc1ccccc1,/,/,/,2,18,/,/,/
Cc1ccc(NC(=O)c2cccc(C(=O)Nc3ccc(C)c(C)c3)n2)cc1C,4,0,-1,3,7,/,/,/
O=[N+]([O-])c1ccc(N2CCN(c3ccc(F)cc3)CC2)cc1,30,0,-2,0,-2,/,/,/
Cc1ccccc1-n1c(C)cc(/C=C2/C(=N)N3C(c4ccccc4)=CSC3=NC2=O)c1C,-12,10,0,103*,22,27,23,29
CCOC(=O)c1cnc(-n2nc(C)cc2C)nc1Oc1ccccc1F,5,-1,4,0,0,/,/,/
N#CC(C#N)=Cc1ccc(-c2ccc(S(=O)(=O)N=C(N)N)cc2)o1,-7,0,1,46*,0,26,76*,11
c1ccc2c(c1)oc1c(-c3cccc4nccn34)cccc12,/,/,/,-4,3,/,/,/
c1ccc(-c2csc3ncnc(N4CCc5ccccc5C4)c23)cc1,-7,2,2,3,5,/,/,/
Cc1c(Cc2ccccc2)sc(NC(=O)/C=C/c2cccc3ccccc23)c1C(N)=O,4,3,3,38*,19,-6,-8,-33
COc1ccc(Cn2nnnc2C(c2cccs2)N2CCN(c3ccccc3)CC2)cc1 (stereo not drawn),-58,4,5,-4,-1,/,/,/
CCOC(=O)N1CCN(C(=O)CSc2nc3c(cnn3-c3ccccc3)c(=O)[nH]2)CC1,11,-3,2,5,-6,/,/,/
COc1ccc(CCNC(=O)c2ccc([N+](=O)[O-])cc2)cc1,15,-1,2,2,4,/,/,/
COC(=O)c1ccc(NC(=O)CCN2CCN(c3ccccc3)CC2)cc1,-9,0,-1,154*,-7,2,-17,-3
CCOc1cc(/C=N/NC(=O)c2ccncc2)cc(Cl)c1OS(C)(=O)=O,12,-5,1,3,0,/,/,/
CCn1c(=O)c(C(=O)CN(C)Cc2cccc(OC)c2OC)c(N)n(Cc2ccccc2)c1=O,9,4,2,-1,-9,/,/,/
CCCCN(C)C(=O)c1nc2ccccn2c1CN1CCN(C/C=C/c2ccccc2)CC1,25,0,2,5,-2,/,/,/
CCN(CC(=O)Nc1ccccc1C(F)(F)F)C(=O)CCc1nc2sc3c(c2c(=O)[nH]1)CCCC3,15,0,-1,20,-4,/,/,/
CSc1ccc(/C=N/NC(=O)c2ccc(C)c(C)c2)cc1,0,7,0,61*,0,25,38,7
COC(=O)c1ccc(NC(=O)Cn2nc(-c3ccncc3)nc2SCC(=O)Nc2nccs2)cc1,0,-2,3,34*,19,22,-14,7
CS(=O)(=O)N1CCN(c2ccc([N+](=O)[O-])c(NCc3ccc(Cl)cc3)c2)CC1,5,2,2,45*,-3,20,-34,9
COc1cc(OC)cc(-c2c(C#Cc3ccsc3)c3cc(-c4ccc(C(N)=O)cc4)ccc3n2C)c1,13,-4,0,48*,23,12,7,10
